Laboratory results published in PubChem BioAssay (Tox21).
Values without a mark were called inactive. Records with an inconclusive call do not appear. A call without a number means that no potency is given here. Calls of active or inactive are those of the source. Unless noted, calls come from the whole dose curve; as a rule, active = well fitted curve in the direction sought with a large enough effect in the repeat runs; inconclusive = weak or mixed curves; inactive = no such curve, though single readings can be large; an effect the other way counts as inactive or inconclusive.

Tests used:
[1] = target: Luciferin 4-monooxygenase (Photinus pyralis) (UniProt P08659); assay: qHTS assay to identify small molecule inhibitors of firefly luciferase (AID 1224835); note: nearly all actives have a fitted effect of over 25% in size
Procedure, shortened: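 Biochemical qHTS: compounds run as interplate titrations against purified firefly enzyme, with D-luciferin and ATP each at its KM concentration. Light output recorded by CCD imaging.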

[2] = qHTS assay to identify small molecule antagonists of the estrogen related receptor signaling pathway with the pleiotropic PPARgamma coactivator (PGC) from Tox21 10K library - cell viability counter screen (AID 1224840; active = well fitted cell-killing curve with a large enough effect in the repeat runs, not every such curve was filed as active; note: nearly all actives have a fitted effect of over 40% in size)
Procedure, shortened: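 Cell viability is measured by CellTiter-Fluor fluorescence in PGC/ERR cells that receive compounds after a 6-hour attachment period and are then incubated 17.5 hours at 37 C.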

[3] = qHTS assay to identify small molecule antagonists of the estrogen related receptor signaling pathway with the pleiotropic PPARgamma coactivator (PGC) from Tox21 10K library (AID 1224841; call rule not given here; note: actives are mostly falling curves and most rising ones were filed inactive; nearly all actives have a fitted effect of over 50% in size; note: potency is the fitted concentration of half-maximal effect)
Procedure, shortened: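 Cells stably carrying the PGC/ERR reporter, seeded at 2,000 per well, received pin-transferred compounds 6 h post-plating. Exposure lasted 18 h at 37 C. Signal: One-Glo luminescence.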

[4] = qHTS assay to identify small molecule agonists of the estrogen related receptor signaling pathway with the pleiotropic PPARgamma coactivator (PGC) from Tox21 10K library (AID 1224842); note: nearly all actives have a fitted effect of over 15% in size
Procedure, shortened: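 PGC/ERR reporter cell line, 2,000 cells per well, incubated 6 h at 37 C before 23 nL compound in DMSO was added. After 18 h at 37 C, One-Glo luminescence read following 30 min at room temperature.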

[5] = target: Thyrotropin receptor (Homo sapiens) (UniProt P16473); assay: qHTS assay to identify small molecule agonists of the thyroid stimulating hormone receptor (TSHR) signaling pathway (AID 1224843; calls by dose curve; note: nearly all actives have a fitted effect of over 45% in size)
Procedure, shortened: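 HEK293/TSHR, 800 cells/well; cpd 30 min RT; add cAMP-d2 + anti-cAMP-cryptate, 1 h RT; fluorescence read on plate reader. 15-pt titration, n=3.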

[6] = qHTS assay to identify small molecule agonists of the hypoxia (HIF-1) signaling pathway - cell viability counter screen (AID 1224844; calls by dose curve; note: nearly all actives have a fitted effect of over 50% in size)
Procedure, shortened: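 Viability counter screen: HRE-bla ME-180 cells plated 5 hrs before compound addition, treated 17 hrs at 37C and 5% CO2, then CellTiter-Glo added after the FRET reporter read; luminescence after 30 min.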

[7] = qHTS assay to identify small molecule agonists of H2AX (AID 1224845; active = well fitted activation curve with a large enough effect in the signal ratio in the repeat runs, not every such curve was filed as active; the % refers to the signal ratio)
Procedure, shortened: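 Wild-type CHO-K1 cells, plated overnight, exposed 3hr at 37C to 15 concentrations (0.76% DMSO final). Lysed, then HTRF anti-pH2AX (S139) cryptate and anti-H2AX-d2 antibodies, 24 hr room temperature; 665/620 nm emission read.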

[8] = qHTS assay to identify small molecule agonists of H2AX - cell viability counter screen (AID 1224847; calls by dose curve; note: nearly all actives have a fitted effect of over 30% in size; note: potency is the fitted concentration of half-maximal effect)
Procedure, shortened: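 Cytotoxicity counter screen in wild-type CHO-K1 cells: a 3 hr compound treatment at 37C across 15 concentrations, followed by CellTiter-Glo luminescence to gauge viable cells.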

[9] = qHTS assay to identify small molecule antagonists of the estrogen related receptor (ERR) signaling pathway from Tox21 library (AID 1224848); note: nearly all actives have a fitted effect of over 50% in size; note: potency is the fitted concentration of half-maximal effect
Procedure, shortened: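 Compounds dissolved in DMSO are pin-transferred onto ERR reporter cells (2,000 per well) that have settled for 6 h at 37 C. Plates then incubate 18 h at 37 C before ONE-Glo luciferase reagent and a luminescence read 30 min later.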

[10] = qHTS assay to identify small molecule agonists of the estrogen related receptor (ERR) signaling pathway from Tox21 library (AID 1224849; calls by dose curve; note: nearly all actives have a fitted effect of over 15% in size); settings: ERR reporter cell line, ONE-Glo luciferase, 18 h; at 92.4 µM (top of the series) unless noted
Procedure, shortened: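 Quantitative HTS in agonist format: NTP ERR cell line, compounds transferred in DMSO after 6 h plating, 18 h incubation at 37 C, ONE-Glo luminescence endpoint.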

[11] = qHTS RealTime-Glo MT Cell Viability Assay in HepG2 cells - 24 hour (AID 1224867); note: nearly all actives have a fitted effect of over 50% in size
Procedure, shortened: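 Viability was tracked continuously by NanoLuc luminescence from prosubstrate reduced by living HepG2 cells, at successive time points over 40 h of compound exposure. Cells with reagent were preincubated 5 h at 37 °C before compound addition.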

[12] = qHTS RealTime-Glo MT Cell Viability Assay in HEK293 cells - 32 hour (AID 1224868); note: nearly all actives have a fitted effect of over 50% in size; note: potency is the fitted concentration of half-maximal effect
Procedure, shortened: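 Viability tracked continuously by luminescence as live cells reduce a prosubstrate for NanoLuc; HEK293 cells preincubated 5 h, compound-treated at 37 C, and read at 0, 8, 16, 24, 32 and 40 h.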

[13] = A CellTox Green Cytotoxicity Assay to monitor cytotoxicity in HEK293 cells - 0 hour (AID 1224869); note: nearly all actives have a fitted effect of over 50% in size
Procedure, shortened: (§1)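 Dead-cell fluorescence measured kinetically: asymmetric cyanine dye, HEK293, 600 cells/well, 5 h settle, 23 nL cpd/DMSO, 37 C, reads 0–40 h every 8 h.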

[14] = qHTS RealTime-Glo MT Cell Viability Assay in HepG2 cells - 40 hour (AID 1224870); note: nearly all actives have a fitted effect of over 50% in size
Procedure, shortened: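 HepG2 cells (600/well) mixed with RealTime-Glo MT reagent, settled 5 h at 37 C/5% CO2 before compound addition. Nonlytic NanoLuc luminescence from viable-cell prosubstrate reduction read repeatedly during 40 h treatment at 37 C.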

[15] = A CellTox Green Cytotoxicity Assay to monitor cytotoxicity in HEK293 cells - 40 hour (AID 1224871); note: nearly all actives have a fitted effect of over 45% in size; note: potency is the fitted concentration of half-maximal effect
Procedure, shortened: as §1

[16] = qHTS assay to identify small molecule antagonists of the constitutive androstane receptor (CAR) signaling pathway - cell viability counter screen (AID 1224837); note: nearly all actives have a fitted effect of over 45% in size
Procedure, shortened: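 Cells are seeded, rested 4 hr at 37 C/5% CO2, dosed with compound (15-point series) and 50 nM CITCO, incubated a further 23 hr, and then CellTiter-Fluor reagent is added before fluorescence is read. The line is HepG2 with stable hCAR and CYP2B6-2.2kb.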

[17] = target: Nuclear receptor subfamily 1 group I member 3 (Homo sapiens) (UniProt Q14994); assay: qHTS assay to identify small molecule antagonists of the constitutive androstane receptor (CAR) signaling pathway (AID 1224838);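 note: HepG2 cells stably expressing hCAR with CYP2B6 luciferase reporter stimulated by CITCO; nearly all actives have a fitted effect of over 40% in size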
Procedure, shortened: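 Luminescence from a CYP2B6-2.2kb promoter reporter in hCAR-expressing HepG2 cells reflects CAR signaling. Cells received compounds at 15 concentrations and 50 nM CITCO (final), then incubated 24 h at 37 C/5% CO2.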

[18] = qHTS assay to identify small molecule agonists of the hypoxia (HIF-1) signaling pathway (AID 1224846; active = well fitted activation curve with a large enough effect in the signal ratio in the repeat runs, not every such curve was filed as active; the % refers to the signal ratio)
Procedure, shortened: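 Agonist mode reporter screen. ME-180 cells stably expressing bla under HRE control received test compounds in DMSO for 17 hrs (37C, 5% CO2), and beta-lactamase activity was then detected with the CCF4-AM FRET substrate.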

[19] = qHTS assay to identify small molecule agonists of the constitutive androstane receptor (CAR) signaling pathway - cell viability counter screen (AID 1224836); note: nearly all actives have a fitted effect of over 45% in size
Procedure, shortened: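 Cells were seeded and incubated 4 hrs. Compounds were added across 15 concentrations together with PK11195 at 0.75 uM final. Plates were incubated 23 hrs at 37 C. CellTiter-Fluor was added and fluorescence measured.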

[20] = target: Nuclear receptor subfamily 1 group I member 3 (Homo sapiens) (UniProt Q14994); assay: qHTS assay to identify small molecule agonists of the constitutive androstane receptor (CAR) signaling pathway (AID 1224839); note: nearly all actives have a fitted effect of over 15% in size; note: potency is the fitted concentration of half-maximal effect;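 for activation: HepG2 cells stably carrying human CAR and a CYP2B6 luciferase reporter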
Procedure, shortened: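 Cells were plated and incubated 4 hrs, then dosed with compounds at 15 concentrations. PK11195 was added to 0.75 uM final. After 24 hrs at 37 C, luciferase luminescence was measured.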

Sequence of Nuclear receptor subfamily 1 group I member 3 (Homo sapiens) (Q14994 whole entry, looked up): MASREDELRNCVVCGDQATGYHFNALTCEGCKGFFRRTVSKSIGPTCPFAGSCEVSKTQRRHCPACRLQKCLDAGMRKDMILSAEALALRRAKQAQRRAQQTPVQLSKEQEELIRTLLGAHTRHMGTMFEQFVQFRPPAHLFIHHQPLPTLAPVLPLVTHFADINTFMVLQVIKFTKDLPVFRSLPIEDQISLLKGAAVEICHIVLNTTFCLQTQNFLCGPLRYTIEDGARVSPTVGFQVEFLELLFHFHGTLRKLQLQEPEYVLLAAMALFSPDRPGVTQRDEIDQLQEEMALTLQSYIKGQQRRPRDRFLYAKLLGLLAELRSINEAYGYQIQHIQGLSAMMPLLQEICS
Sequence of Luciferin 4-monooxygenase (Photinus pyralis) (P08659 whole entry, looked up): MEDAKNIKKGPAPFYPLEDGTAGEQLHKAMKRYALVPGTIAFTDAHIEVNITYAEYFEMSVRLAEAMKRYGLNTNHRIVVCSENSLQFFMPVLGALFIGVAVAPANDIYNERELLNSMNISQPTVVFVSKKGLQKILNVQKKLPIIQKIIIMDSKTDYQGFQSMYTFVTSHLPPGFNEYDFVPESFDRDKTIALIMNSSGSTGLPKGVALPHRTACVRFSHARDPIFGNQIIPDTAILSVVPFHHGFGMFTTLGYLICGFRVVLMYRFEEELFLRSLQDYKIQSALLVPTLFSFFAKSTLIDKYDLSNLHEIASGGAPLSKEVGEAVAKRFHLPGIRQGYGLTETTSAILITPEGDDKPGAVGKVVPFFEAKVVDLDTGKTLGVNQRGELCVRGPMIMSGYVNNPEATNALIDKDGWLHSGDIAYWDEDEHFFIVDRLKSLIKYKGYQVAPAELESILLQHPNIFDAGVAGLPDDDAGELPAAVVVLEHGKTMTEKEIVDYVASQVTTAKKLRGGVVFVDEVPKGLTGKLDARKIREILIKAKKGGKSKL
Sequence of Thyrotropin receptor (Homo sapiens) (P16473 whole entry, looked up): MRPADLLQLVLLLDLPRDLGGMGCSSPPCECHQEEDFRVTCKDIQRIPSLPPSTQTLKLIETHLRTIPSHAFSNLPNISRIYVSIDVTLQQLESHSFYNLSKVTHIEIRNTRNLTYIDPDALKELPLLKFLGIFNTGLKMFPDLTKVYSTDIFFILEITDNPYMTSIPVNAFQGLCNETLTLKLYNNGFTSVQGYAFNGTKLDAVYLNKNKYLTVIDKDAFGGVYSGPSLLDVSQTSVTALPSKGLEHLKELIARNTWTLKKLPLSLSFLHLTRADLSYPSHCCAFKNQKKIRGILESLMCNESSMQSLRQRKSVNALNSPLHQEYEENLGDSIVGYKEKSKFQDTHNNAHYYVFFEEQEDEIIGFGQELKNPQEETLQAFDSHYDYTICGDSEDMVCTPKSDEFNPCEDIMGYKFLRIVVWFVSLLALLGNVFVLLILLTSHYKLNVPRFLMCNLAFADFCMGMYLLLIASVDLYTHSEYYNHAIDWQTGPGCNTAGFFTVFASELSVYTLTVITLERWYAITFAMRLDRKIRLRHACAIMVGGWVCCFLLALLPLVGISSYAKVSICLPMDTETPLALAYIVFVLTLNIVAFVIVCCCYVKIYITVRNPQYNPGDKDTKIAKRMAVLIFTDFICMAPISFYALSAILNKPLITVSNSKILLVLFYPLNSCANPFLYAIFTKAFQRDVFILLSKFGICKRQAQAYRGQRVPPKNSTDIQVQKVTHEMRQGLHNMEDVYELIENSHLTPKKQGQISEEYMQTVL

Structure (SMILES)	Potency [1]	Potency [2]	Potency [3]	Potency [4]	Potency [5]	Potency [6]	Potency [7]	Potency [8]	Potency [9]	activity change, positive = activation [10]	Potency [11]	Potency [12]	Potency [13]	Potency [14]	Potency [15]	Potency [16]	Potency [17]	outcome [18]	Potency [19]	Potency [20]
CCCNC(C)C(=O)Nc1c(C)csc1C(=O)OC (configuration not stated)	inactive	inactive	inactive	inactive	inactive	inactive	inactive	inactive	inactive	-1.49% [at 42.5 µM]	inactive	inactive	inactive	inactive	inactive	–	–	–	–	–
Cc1cc(NS(=O)(=O)c2ccc(N)cc2)nc(C)n1	–	inactive	–	–	inactive	inactive	inactive	inactive	–	–	inactive	inactive	inactive	inactive	inactive	inactive	inactive	inactive	–	–
OCCN(CCO)c1ccccc1	inactive	inactive	–	–	–	inactive	inactive	inactive	–	–	inactive	inactive	inactive	–	inactive	–	–	inactive	–	–
OCc1c2ccccc2cc2ccccc12	–	inactive	68.8 µM (active)	inactive	–	inactive	–	–	–	-18.3%	inactive	–	inactive	inactive	inactive	inactive	inactive	inactive	inactive	–
CCCS(=O)c1ccc2nc(NC(=O)OC)[nH]c2c1 (configuration not stated)	inactive	inactive	–	–	inactive	inactive	inactive	inactive	–	–	inactive	–	inactive	inactive	inactive	–	inactive	inactive	–	–
CCCCCCCCc1ccc(S(=O)(=O)O)cc1	–	inactive	–	–	inactive	–	inactive	inactive	–	–	inactive	inactive	inactive	–	54.5 µM (active)	inactive	inactive	–	inactive	inactive
O=C(O)C(=O)Cc1c[nH]c2ccccc12	–	inactive	–	–	inactive	–	inactive	inactive	–	–	inactive	inactive	inactive	inactive	inactive	inactive	inactive	inactive	inactive	30.6 µM (active)
CC1(C)C(=O)N(Cl)C(=O)N1Br	–	inactive	–	–	–	inactive	–	inactive	–	–	inactive	inactive	inactive	inactive	inactive	inactive	inactive	inactive	–	inactive
CCOc1ccccc1N	inactive	inactive	15.2 µM (active)	inactive	inactive	–	inactive	44.7 µM (active)	12.1 µM (active)	-59%	inactive	–	inactive	inactive	–	–	inactive	inactive	–	–
C=O	–	inactive	inactive	inactive	inactive	inactive	–	inactive	inactive	0.267%	inactive	inactive	inactive	inactive	inactive	inactive	inactive	inactive	inactive	–
CCCCCOc1ccc(C2SC(=O)NC2=O)cc1OCC (configuration not stated)	–	inactive	–	–	–	inactive	inactive	inactive	–	–	inactive	inactive	inactive	inactive	inactive	inactive	inactive	inactive	inactive	–
CCOC(=O)COc1ccc2c(c1)CC(NCC(O)c1cccc(Cl)c1)CC2 (configuration not stated)	inactive	–	inactive	inactive	–	–	inactive	–	–	-15.6%	inactive	inactive	inactive	inactive	–	–	inactive	inactive	–	inactive
NC1=NCC2c3ccccc3Cc3ccccc3N12 (configuration not stated)	–	inactive	–	–	–	inactive	inactive	inactive	–	–	inactive	inactive	inactive	inactive	inactive	inactive	inactive	inactive	inactive	inactive
ClC(Cl)Cl	–	inactive	–	–	inactive	–	–	inactive	inactive	-1.48%	inactive	inactive	inactive	inactive	inactive	–	–	–	inactive	inactive
NCCC(O)(P(=O)(O)O)P(=O)(O)O	–	inactive	inactive	inactive	inactive	inactive	inactive	inactive	inactive	4.61% [at 42.5 µM]	inactive	inactive	inactive	inactive	inactive	inactive	inactive	inactive	inactive	inactive
CCNCCO	inactive	inactive	–	–	inactive	inactive	–	inactive	–	–	inactive	inactive	inactive	inactive	inactive	–	–	inactive	–	–
CCCCOc1cc(C(=O)NCCN(CC)CC)c2ccccc2n1	inactive	inactive	–	–	inactive	inactive	inactive	–	–	–	inactive	21.3 µM (active)	inactive	–	–	–	–	–	–	–
CCCCCCCCCCCCOCCOS(=O)(=O)O	–	inactive	inactive	inactive	inactive	–	inactive	inactive	–	-29.3%	inactive	–	inactive	inactive	24.5 µM (active)	inactive	inactive	–	inactive	inactive
CCc1cc(Cl)c(OC)c(C(=O)NC[C@@H]2CCCN2CC)c1O	inactive	inactive	inactive	inactive	–	–	inactive	inactive	inactive	1.1% [at 42.5 µM]	inactive	inactive	inactive	inactive	inactive	–	inactive	inactive	–	inactive
CC1=NN(c2cc(Cl)c(S(=O)(=O)O)cc2Cl)C(=O)C1N=Nc1ccc(S(=O)(=O)O)cc1 (configuration not stated)	inactive	–	–	–	inactive	inactive	–	inactive	–	–	inactive	inactive	inactive	inactive	inactive	–	–	inactive	–	–
